Experimental data reported in PubChem BioAssay (NCI).
About 83,000 compounds went through this panel and 20% of them were active in at least one assay; those are over-represented in the sample as a whole.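 Interpretation: 100, growth as untreated; towards 0, rising growth inhibition; 0, no net growth; 0 to -100, cell death. Compounds scoring below 10 were considered active.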 Values without a mark were called inactive. Calls of active or inactive are those of the source.

Columns and labels:
Assay in all cases: NCI-60 one-dose screen, 48 h (100 = growth as untreated, 0 = no growth, -100 = all killed)
Details in all cases: 10 µM
[1] = system: SK-MEL-2 melanoma
[2] = system: EKVX NSCLC
[3] = system: SN12C renal
[4] = system: UO-31 renal
[5] = system: TK-10 renal
[6] = system: ACHN renal
[7] = system: CAKI-1 renal
[8] = system: CCRF-CEM leukemia
[9] = system: MOLT-4 leukemia
[10] = system: SR leukemia
[11] = system: OVCAR-8 ovarian
[12] = system: OVCAR-4 ovarian
[13] = system: SK-OV-3 ovarian
[14] = system: IGROV1 ovarian
[15] = system: OVCAR-3 ovarian
[16] = system: HS 578T breast
[17] = system: NCI/ADR-RES ovarian
[18] = system: OVCAR-5 ovarian

SMILES	growth [1]	growth [2]	growth [3]	growth [4]	growth [5]	growth [6]	growth [7]	growth [8]	growth [9]	growth [10]	growth [11]	growth [12]	growth [13]	growth [14]	growth [15]	growth [16]	growth [17]	growth [18]
Cc1cc(O)ccc1C1=NN(c2ccc(S(C)(=O)=O)cc2)C(=O)CC1	68.7%	72.2%	90.3%	48.8%	105%	79.7%	25.4%	69.7%	52.7%	12.3%	92.3%	98%	85%	43.5%	65.1%	86.9%	40.6%	–
COCCn1cc(-c2nc(-c3cccnc3)cs2)c2cc(F)ccc21	106%	90.8%	95.7%	107%	80.4%	101%	103%	–	79.3%	63.5%	102%	95.6%	7.36% (active)	110%	94.1%	98.6%	86%	92.7%
COc1ccc(-c2nn(-c3cccc(Cl)c3)cc2-c2c(C#N)c(=O)n3[nH]c(-c4ccc(C)cc4)nc3c2C#N)cc1	46%	37.9%	60.9%	34.7%	58%	43.2%	15.2%	31.4%	-23.8% (active)	–	14.3%	57.1%	55.7%	38.5%	97%	43.4%	–	87%
Nc1ccc(-c2cccs2)cc1NC(=O)c1ccc(CCCC(=O)Nc2ccc(C3CC3N)cc2)cc1 (stereo not given)	69.6%	73.9%	80.3%	75.8%	55.6%	83.5%	88.7%	–	47%	-10.5% (active)	44.9%	93%	68%	80.9%	63%	75.5%	87.5%	86.2%
COc1ccc(-c2nn(-c3cccc(Cl)c3)cc2-c2cc(-c3ccccc3)nc(N)n2)cc1	83.6%	58.2%	35.8%	60.8%	86%	71.1%	29.2%	–	6.55% (active)	11.3%	67.9%	56.1%	98.5%	83.7%	72.2%	62%	53.3%	59%
Nc1cc(-c2ccc(Cl)cc2)nn1-c1nc2ccccc2nc1Cc1ccccc1	100%	78.6%	94.1%	87%	99.2%	103%	80.7%	–	–	–	91.2%	–	96.7%	94.9%	–	–	87.5%	95%
C=C/C(C)=C/C[C@]1(C)[C@H](C)[C@@H](OC(=O)CCC)[C@H](O)[C@@]23C(=C[C@H](OC)C[C@@H]12)[C@@H](OC(=O)CCC)O[C@H]3OC(C)=O	-70.5% (active)	-33.7% (active)	-51.9% (active)	-90.7% (active)	-95.1% (active)	-94.4% (active)	0.0055% (active)	–	-12.8% (active)	-20.2% (active)	-60.4% (active)	-2.11% (active)	-89.7% (active)	-9.72% (active)	-86.5% (active)	-31.5% (active)	-20.4% (active)	-41.3% (active)
CCOC(=O)CSc1nc(-c2cc(OC)ccc2OC)cc(-c2ccc(OC)cc2)c1C#N	84.3%	74.1%	79.5%	63%	75.7%	76.7%	83.4%	–	76.6%	69.7%	82.4%	101%	85%	55.4%	95.4%	90.2%	81.6%	97.3%
